Test results: PubChem BioAssay (NCATS)
Inconclusive results are not listed. The source made the active and inactive calls. The call rests on the fitted dose curve; in most records, active means well fitted curve in the direction sought with a large enough effect; inconclusive means small, poorly fitted or top-dose-only effect, or another doubt; inactive means no such curve, though single readings can be large; an effect the other way counts as inactive or inconclusive.

Experiments:
[1] = target: Cytochrome P450 3A7 (Homo sapiens) (UniProt P24462); experiment: Cytochrome P450 family 3 subfamily A member 7 (CYP3A7) small molecule antagonists: luciferase biochemical qHTS assay (AID 1963596); further: on the % scale 0 is the no-effect control and ±100 the full control effect; nearly all actives have a fitted effect of over 40% in size
Procedure, shortened: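 Recombinant CYP3A7 P450-Glo luminescent assay: enzyme-proluciferin substrate mix preincubated with compound 10 min at room temperature, reaction started with NADPH regeneration system for 1 h. Luciferin detected by luminescence; ketoconazole as positive control.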

[2] = Viability qHTS for spleen associated tyrosine kinase inhibitor (SYKi) drug resistant MV4-11 cells (AID 1963824); further: nearly all actives have a fitted effect of over 35% in size
Procedure, shortened: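 SYK-inhibitor-resistant MV4-11 AML cells were seeded at 500 per well onto compound and cultured 72 hours (37 °C, 5% CO2). CellTiter-Glo was then added, and after 10 min at room temperature, luminescence gave viability.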

[3] = Cellular viability qHTS for adrenocortical cancer (ACC) cell line SW-13 (AID 1963989); details: SW-13 ACC cells viability, CellTiter-Glo, 48 h; activity (max response): stronger effect = lower value;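 further: cells grown in serum-free medium with ITS supplement; on the % scale 0 is the no-effect control and ±100 the full control effect; nearly all actives have a fitted effect of over 65% in size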
Procedure, shortened: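 Here, serum-free SW-13 cultures were dosed up to 46 uM. Following 48 h, ATP-dependent luminescence (CellTiter-Glo) reported viable cells, and logistic modeling produced IC50 values.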

[4] = Cellular viability qHTS for adrenocortical cancer (ACC) cell line NCI-H295R (AID 1963990);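 further: 0% = DMSO only wells and -100% = full killing with cytotoxic reference compound; nearly all actives have a fitted effect of over 60% in size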
Procedure, shortened: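 Viability of NCI-H295R after 48 h of treatment (final up to 46 uM) measured through cellular ATP luminescence.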

Cytochrome P450 3A7 (Homo sapiens), sequence (P24462 whole entry, looked up): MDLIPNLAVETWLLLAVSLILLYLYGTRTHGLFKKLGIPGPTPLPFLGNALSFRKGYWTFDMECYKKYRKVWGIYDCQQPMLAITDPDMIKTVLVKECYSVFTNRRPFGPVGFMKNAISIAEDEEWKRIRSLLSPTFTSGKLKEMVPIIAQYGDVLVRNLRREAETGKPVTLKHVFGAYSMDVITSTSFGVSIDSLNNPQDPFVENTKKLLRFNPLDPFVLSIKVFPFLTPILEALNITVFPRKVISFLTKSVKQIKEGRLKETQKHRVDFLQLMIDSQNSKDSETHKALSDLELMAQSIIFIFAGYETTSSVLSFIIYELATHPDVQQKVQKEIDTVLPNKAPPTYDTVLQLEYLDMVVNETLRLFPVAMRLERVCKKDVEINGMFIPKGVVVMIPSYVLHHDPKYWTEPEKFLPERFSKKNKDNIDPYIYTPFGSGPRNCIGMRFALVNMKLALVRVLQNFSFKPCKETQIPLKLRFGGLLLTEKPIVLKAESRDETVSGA

Oc1ccccc1C=NCc1ccccc1
inactive: Potency [1] | Potency [2] | activity (max response) [3] 6.8% | Potency [4]

C[C@@H](O)[C@H]1C(=O)N2C(C(=O)O)=C(SCCN=CN)C[C@H]12
inactive: Potency [1] | Potency [2] | activity (max response) [3] -5.98% | Potency [4]

Cc1ccnc(NS(=O)(=O)c2ccc(N)cc2)n1
inactive: Potency [1] | Potency [2] | activity (max response) [3] 8.12%

CCCCCCCC(=O)OCC(COC(=O)CCCCCCC)OC(=O)CCCCCCC
inactive: Potency [1] | Potency [2] | activity (max response) [3] 8.32%

NC(=O)CC[C@@H](N)C(=O)O
inactive: Potency [1] | Potency [2] | activity (max response) [3] 12.6%

CCCCCCCCCCCCCCCCCC(=O)O
inactive: Potency [1] | Potency [2] | activity (max response) [3] 18.1%

OCc1cccnc1
inactive: Potency [1] | Potency [2] | activity (max response) [3] 0.385%

NC(=O)NC(=O)Cc1ccccc1
inactive: Potency [1] | Potency [2] | activity (max response) [3] -0.635%

Cc1cc(-n2nc3ccc(Cl)cc3n2)c(O)c(C(C)(C)C)c1
inactive: Potency [1] | Potency [2] | activity (max response) [3] 9.75% | Potency [4]

CC(=O)N(CC(=O)N(C)C)c1ccccc1
inactive: Potency [1] | Potency [2] | activity (max response) [3] -5.65% | Potency [4]

OC1C(O)C(O)C(O)C(O)C1O (stereo not drawn)
inactive: Potency [1] | Potency [2] | activity (max response) [3] -3.11%

CCOCCn1c(C2CCN(CCc3ccc(C(C)(C)C(=O)O)cc3)CC2)nc2ccccc21
inactive: Potency [1] | Potency [2] | activity (max response) [3] 2.01%

O=C(O)c1ccccc1Nc1cc(Cl)ccc1C(=O)O
inactive: Potency [1] | Potency [2] | activity (max response) [3] -18.2%
